The values that follow come from PubChem BioAssay.

Square brackets hold non-standard residues; d marks the D form. Peptide text beside a SMILES is read from it. * marks the point of attachment. Phe(ol) = N[C@H](CO)Cc1ccccc1; Nle = CCCC[C@H](N)C(=O)O; Cbz = O=C(OCc1ccccc1)*; Boc = CC(C)(C)OC(=O)*; Aib = CC(C)(N)C(=O)O

The experiment can be described thus: viability loss with induced miR-34 in A549 – imaging, A549 dox-inducible miR-34, nuclei and caspase counts, primary screen (AID 1347080). Further: test concentration not given here. The settings on record: A549 miR-34 inducible, Hoechst nuclei count, 48 h; measured here: relative caspase fold change +Dox/-Dox.
Turning to `CCCCCCCC/C=C\CCCCCCCC(=O)OC[C@H](CO)OC(=O)CCCCCCC/C=C\CCCCCCCC`, the fold change came out at 0.954.
With `NC(=NCc1ccc(Cl)cc1Cl)NC(=O)c1nc(Cl)c(N)nc1N` the figure was 0.617; with `CN([C@@H](Cc1ccc(OS(=O)(=O)c2cccc3cnccc23)cc1)C(=O)N1CCN(c2ccccc2)CC1)S(=O)(=O)c1cccc2cnccc12`, 1.57.
With `CCCC[C@@H](C=O)NC(=O)[C@H](CC(C)C)NC(=O)[C@H](CC(C)C)NC(C)=O` (Ac-Leu-Leu-[Nle]-aldehyde) the figure was 1.22.
For `CCC(C)[C@H](NS(=O)(=O)c1cccc2ccccc12)C(=O)N[C@H](C=O)Cc1c[nH]c2ccccc12` (some centres undefined) the value was 1.24; for `CC(C)[C@@H]1NC(=O)[C@H](Cc2ccccc2)NC(=O)[C@@H](CC(=O)O)NC(=O)CNC(=O)[C@H](CCCN=C(N)N)NC1=O`, 0.655; for `CSCC[C@H](NC(=O)[C@H](Cc1ccccc1)NC[C@@H](NC[C@@H](N)CS)C(C)C)C(=O)O`, 1.07.
With `CCCCCCCCCC(=O)OC[C@H](CO)OC(=O)CCCCCCCCC`, the fold change came to 0.854.
For `CCC(C)[C@@H](CO[C@@H](Cc1ccccc1)C(=O)N[C@@H](CCS(C)(=O)=O)C(=O)OC(C)C)NC[C@@H](N)CS` (some centres undefined) the value was 1.27; for `CCCCC[C@@H](O)/C=C/[C@H]1[C@H](C/C=C\CCCC(=O)O)C(=O)C[C@@H]1O`, 0.858; for `CCCCC[C@@H](O)/C=C/[C@H]1[C@H](C/C=C\CCCC(=O)O)[C@H](O)C[C@@H]1O`, 0.636.
With `CC1(C)Oc2ccc(C#N)cc2[C@@H](OC2=CC(=O)CC2)[C@@H]1O` the figure was 1.24.
Consider `CC[C@H]1[C@@H]2C=C[C@@H]3[C@H]4C/C=C\C(=O)NCCC[C@@H]5NC(=O)C(=C5O)C(=O)CC[C@@H]4C[C@@H]3[C@H]2C[C@H]1C`, for which the fold change worked out at 0.587.
For `CCCCC/C=C\C\C=C/C=C/C=C/[C@@H](SC[C@H](N)C(=O)NCC(=O)O)[C@@H](O)CCCC(=O)O` the value was 1.35.
With `CCCC[C@@H](C)/C=C(C)/C=C(\C)C(=O)NC1=C[C@@](O)(/C=C/C=C/C=C/C(=O)NC2=C(O)CCC2=O)[C@@H]2O[C@@H]2C1=O` the figure was 1.03; with `C=C[C@@]1(C)CC(=O)[C@]2(O)[C@@]3(C)[C@H](O)CCC(C)(C)[C@@H]3[C@H](O)[C@H](OC(C)=O)[C@@]2(C)O1`, 0.977.
Consider `CCCCCCCCCCCCCCCCOC[C@H](CO)OC(C)=O`, for which the fold change stood at 1.5.
With `CC(C)[C@H](NC(=O)CNC(=O)OC(C)(C)C)C(=O)N[C@H](C=O)C(C)C` (Boc-Gly-Val-Val-aldehyde) the figure was 1.12; with `c1ccc(CN(CCN(Cc2ccccn2)Cc2ccccn2)Cc2ccccn2)nc1`, 2.99.
With `C=CC1CN2CCC1C[C@@H]2[C@H](O)c1ccnc2ccc(OC)cc12` (some centres undefined) the figure was 1.42; with `CCCCCCCCCCCCCCCCCCc1ccc(C(=O)/C=C/C(=O)O)cc1`, 0.873; with `CCCCC[C@H](O)CC(=O)CCc1ccc(O)c(OC)c1`, 0.961.
For `Nc1ncnc2c1nc(Br)n2C1O[C@H]2COP(=O)(O)O[C@@H]2[C@@H]1O` (some centres undefined) the value was 1.27; for `N#C/C(=C/c1ccc(O)c(O)c1)C(=O)OC/C=C/c1ccccc1`, 1.47; for `CCCCC/C=C\C\C=C/C=C/C=C/[C@@H](SC[C@H](N)C(=O)O)[C@@H](O)CCCC(=O)O`, 1.02.
Take `CC(=O)N[C@@H](CC(C)C)C(=O)N[C@@H](CC(C)C)C(=O)N[C@H](C=O)CCCN=C(N)N`: the fold change was determined as 0.761.
In the case of `O=C[C@@H]1CCCN1C(=O)[C@@H]1CCCN1C(=O)OCc1ccccc1` (Cbz-Pro-Pro-aldehyde), the fold change amounted to 1.14.
Turning to `CC(=O)OCOC(c1cc([N+](=O)[O-])ccc1Oc1ccc(Br)cc1)P(=O)(OCOC(C)=O)OCOC(C)=O` (centres undefined), the fold change turned out to be 0.666.
With `C[C@H]([C@H](C)N1CC(=O)NC(=O)C1)N1CC(=O)NC(=O)C1` the figure was 0.644.
Take `CCCCC/C=C\C/C=C\CCCCCCCC(=O)O[C@@H](CO)COC(=O)CCCCCCCCCCCCCCCCC`: the fold change stood at 1.31.
With `CC12C=CC(=O)C=C1CCC1C2=CCC2(C)C1CC[C@@H]2C(=O)CN1CCN(c2cc(N3CCCC3)nc(N3CCCC3)n2)CC1` (some centres undefined) the figure was 1.43; with `CCCCCCCCCCCCCCCCOC[C@H](CO)OC`, 0.894.
Regarding `COC(=O)/C=C/c1ccc(C(=O)NCC(=O)N[C@@H](CCC(=O)OC)C(=O)N[C@@H](CC(C)C)C(N)=O)cc1`, the fold change turned out to be 1.99.
For `NC1=NC2C(N=C(Br)N2C2O[C@H]3COP(=O)(O)O[C@@H]3[C@@H]2O)C(=O)N1` (some centres undefined) the value was 1.29; for `Nc1cc(N2CCCCC2)nc(N)[n+]1OS(=O)(=O)[O-]`, 1.39.
For `Clc1ccc2ncnc(NCc3ccc4c(c3)OCO4)c2c1` the value was 1.41; for `COC(=O)CNC(=O)C(=O)OC`, 1.36.
With `CC(=O)NC(C)(C)C(=O)N1CCC[C@H]1C(=O)NC(C)(C)C(=O)N[C@@H](C)C(=O)NC(C)(C)C(=O)N[C@@H](C)C(=O)N[C@@H](CCC(N)=O)C(=O)NC(C)(C)C(=O)N[C@H](C(=O)NC(C)(C)C(=O)NCC(=O)N[C@@H](CC(C)C)C(=O)NC(C)(C)C(=O)N1CCC[C@H]1C(=O)N[C@H](C(=O)NC(C)(C)C(=O)NC(C)(C)C(=O)N[C@@H](CCC(=O)O)C(=O)N[C@@H](CCC(N)=O)C(=O)N[C@H](CO)Cc1ccccc1)C(C)C)C(C)C` (Ac-[Aib]P[Aib]A[Aib]AQ[Aib]V[Aib]GL[Aib]PV[Aib][Aib]EQ[Phe(ol)]) the figure was 1.3; with `CC(C)C[C@@H](/C=C/S(C)(=O)=O)NC(=O)[C@H](CC(C)C)NC(=O)[C@H](CC(C)C)NC(=O)OCc1ccccc1`, 1.63.
